# Results reported in PubChem BioAssay AID2315 (National Center for Advancing Translational Sciences (NCATS), 2010).
# “And” between values parts separate entries of the source, which are not always exact repeats. Equal values may be shown once. Screen size: about 290,000 compounds; about 27,000 (9.3%) were called active. No stated cut-off is given here; in the data, active means inhibition mostly above about 28% (no sharp cut-off); inactive means mostly below about 43%. Shown is part of a subset that was picked to be rich in actives.
# Assay: A qHTS for Small Molecule Inhibitors of Shiga Toxin; further: 0% is about no effect
# Details: Vero cells, Shiga toxin protein synthesis inhibition reporter; at 38.7 µM, hits give high values
row,Structure (SMILES),inhibition
1,Cc1ccccc1NC(=S)NC(=O)Cc1ccc(Cl)cc1,-4.05% (inactive)
2,COCCCN1C(=O)C(=O)/C(=C(/O)c2ccc(S(=O)(=O)N3CCOCC3)cc2)C1c1ccc(F)cc1 (stereo not drawn),-3.02% (inactive)
3,c1ccc(-c2nccc(-c3ccc(-n4cnc5ccccc54)cc3)n2)nc1,-13.3% (inactive)
4,O=C(CC1NCCc2ccccc21)Nc1cccc(Cl)c1 (stereo not drawn),51.4% (active)
5,Cc1cccc(C(=O)Nc2ccccc2C(=O)NCc2cccnc2)c1,-16.9% (inactive)
6,COc1ccc(-c2nc3ccccc3c(=O)n2CCc2ccc(O)cc2)cc1,40.9% (inactive)
7,COc1ccc(C(=O)C2CCCN(C(=O)c3cc(C)on3)C2)cc1F (stereo not drawn),-1.62% (inactive)
8,Cc1cccc(-c2nc(Nc3ccc(O)cc3)c3ccccc3n2)c1,-1.6% (inactive)
9,O=C(Nc1ccccc1)c1ccccc1NC(=O)C(F)(F)F,52.8% (inactive)
10,COc1cc(/C=C/C(=O)OCC(=O)Nc2cccc(Oc3ccccc3)c2)ccc1O,51.6% (active)
11,CC(=O)Nc1ccc(Nc2c3ccccc3nc3ccccc23)cc1,-31.9% (inactive)
12,O=C(Nc1cccc(Cl)c1)Nc1nnc(-c2ccccc2)o1,-12.3% (inactive)
13,C[N+](C)(C)CCNC(=O)c1cc[n+](Cc2ccccc2)c(/C=N/O)c1,-12.2% (inactive)
14,COc1ccc(C(=O)Nc2ccccc2C(=O)N/N=C/c2ccccc2OC)cc1,89.2% (active)
15,Cc1nonc1NC(=O)c1oc2ccccc2c1C,85.7% (active)
16,COc1ccc(NC(=O)c2ccccc2[N+](=O)[O-])cc1OC,9.2% (inactive)
17,CCN1C(=NCc2ccc(OC)cc2)N[C@@H](CCc2ccccc2)[C@H](C(=O)NCc2ccc(OC)cc2)[C@H]1C,2.67% (inactive) and -2.62% (inactive)
18,Cc1cc(=O)oc2c3c(cc(OCC(=O)NCc4ccccn4)c12)OC(C)(C)CC3,-3.65% (inactive)
19,COc1cc(-c2c(-c3ccc4c(c3)OCO4)noc2C)ccc1F,48.8% (active)
20,Cc1ccc(OCC(=O)Nc2ccccc2C(=O)NC2CC2)cc1C,-4.84% (inactive)
21,COc1ccc(OC)c(Nc2nc(-c3ccc(O)c(O)c3)cs2)c1,7.27% (inactive)
22,COc1ccc(-c2cc(C(=O)NCCCn3ccnc3)no2)cc1,46.8% (inactive)
23,CN1CCN(c2ccc(NC(=O)c3ccc4c(c3)[nH]c(=O)n4Cc3ccc(F)cc3)cc2)CC1,-1.72% (inactive)
24,CCc1ccc(NC(=O)N2CCc3ccccc3C2)cc1,120% (active)

row,Structure (SMILES),inhibition
1,COc1ccc(C(=O)NNC(=S)NC(=O)c2ccccc2)cc1,31.4% (inactive)
2,O=c1ccc(-c2ccc(S(=O)(=O)Nc3ccccc3)o2)n[nH]1,-5.64% (inactive)
3,COc1ccc(C(=O)Nc2nc(-c3ccc(S(=O)(=O)N4CCOCC4)cc3)cs2)cc1,-8.19% (inactive)
4,CCOCCCNc1c(CC)c(C)c(C#N)c2nc3ccccc3n12,-5.72% (inactive)
5,N#Cc1c(-c2ccccc2)cc(-c2ccccc2)nc1SCC(=O)O,-7.81% (inactive)
6,COc1ccc(CNC(=O)CN(c2ccc(OC)c(Cl)c2)S(=O)(=O)c2ccc(C)cc2)cc1,15.2% (inactive)
7,CC(C)Cn1c(=O)c2ccccc2n2c(CCC(=O)NCc3ccccn3)nnc12,17.2% (inactive)
8,CC(C)(C)n1nc2c(c1NC(=O)c1cc3ccccc3o1)CSC2,-8.8% (inactive)
9,O=C(NC1CCCC1)C(=O)c1c[nH]c2ccccc12,60.6% (active)
10,COc1cccc(NC(=O)C/C(C)=N/NC(=O)C2CCCCC2)c1,5.94% (inactive)
11,Cc1ccc(CNS(=O)(=O)c2ccc3c(c2)N(C)CCO3)cc1,-2.13% (inactive)
12,CCc1c(C)nc(N)n2c(SCC(=O)NC3CCCCC3)nnc12,-19.4% (inactive)
13,CCc1ccc(OCC(=O)N(Cc2ccccc2)C2CCS(=O)(=O)C2)cc1 (stereo not drawn),-3.9% (inactive)
14,C/C(=N\NC(=S)NC1CCCCC1)c1ccc(C)o1,52.7% (active)
15,O=C(N/N=C/c1c(Cl)[nH]c2ccccc12)c1sc2ccccc2c1Cl,-0.233% (inactive)
16,CC(OC(=O)c1ccc2noc(-c3ccccc3)c2c1)C(N)=O (stereo not drawn),1.23% (inactive)
17,Cc1ccc(COc2ccc(C(=O)NN)cc2)cc1,30.5% (inactive)
18,O=C(NC(=O)N1CCOCC1)c1ccccc1,6.72% (inactive)
19,COc1ccc(S(=O)(=O)NCC(=O)NC2CC2)cc1OC,-5.35% (inactive)
20,CCN1C(=NCC(C)C)N[C@@H](CCc2ccccc2)[C@H](C(=O)NCC(C)C)[C@H]1C,-2.89% (inactive) and 9.38% (inactive)
21,Cc1ccc(/C=N/NC(=O)CNC(=O)COc2ccccc2)o1,-15.5% (inactive)
22,COc1ccc(CCNC(=O)CSCc2ccc(Br)cc2)cc1OC,-18.8% (inactive)
23,Cc1cc(C)nc(NS(=O)(=O)c2ccc(N3C(=O)C4CCCCC4C3=O)cc2)n1 (stereo not drawn),-4.6% (inactive)
24,Cc1ccccc1-c1nc(CS(=O)(=O)CC(=O)NC(C)c2ccccc2)c(C)o1 (stereo not drawn),-2.18% (inactive)

row,Structure (SMILES),inhibition
1,O=C(CN(C(=O)c1csnn1)c1cccc(Cl)c1)NC1CCCC1,13.6% (inactive)
2,Cc1ccc2[nH]cc(CCCN3C(=O)c4ccccc4C3=O)c2c1,1.09% (inactive)
3,CC(=O)Nc1ccc(NC(=O)CSc2nnnn2-c2ccccc2F)cc1,61.1% (inactive)
4,COc1ccccc1/C=C/C(=O)NC(=S)N1CCOCC1,106% (active)
5,O=C(Nc1ccccc1N1CCOCC1)c1ccc(OCc2cscn2)cc1,3.77% (inactive)
6,CCCCC(CC)CNCc1cccn1CCN1CCOCC1 (stereo not drawn),-23.2% (inactive)
7,Cc1ccc(/C=N/NC(=O)c2cc3ccccc3cc2O)o1,51.6% (active)
8,CCOc1ccc(N2C(=O)CC(N(O)c3ccccc3)C2=O)cc1 (stereo not drawn),100% (active)
9,COc1ccc(Oc2coc3cc(OC(=O)c4cncc(Br)c4)ccc3c2=O)cc1,31.4% (inactive)
10,COC(=O)C1C(=O)c2c([nH]c(C(=O)OCCSC)c2C)CC1C (stereo not drawn),57.7% (active)
11,CCC(=O)NC(=S)Nc1ccc(NC(=O)c2ccco2)c(Cl)c1,46.1% (inactive)
12,COc1cc(/C=C/C(=O)N2CCc3ccccc3C2)cc(OC)c1OC,-4.9% (inactive)
13,COc1cc(-c2n[nH]c(=S)n2Cc2ccccc2)cc(OC)c1OC,-7.08% (inactive)
14,O=c1c(-c2ccccc2)coc2c(CN3CCOCC3)c(O)ccc12,7.81% (inactive)
15,CN(C)c1nc(NN)nc(Nc2ccc(F)cc2)n1,-6.82% (inactive)
16,Cc1cccc(NC(=O)Nc2ccc(OCc3ccccc3)cc2)n1,-8.92% (inactive)
17,COC(=O)c1sccc1NC(=O)c1cc(OC)c(OC)c(OC)c1,14.1% (inactive)
18,Cc1ccc(-c2csc(NC(=O)Cc3cccs3)n2)cc1C,37.6% (inactive)
19,CCOC(=O)CC1COCCN1C(=O)c1cc(COc2ccc(F)c(F)c2)on1 (stereo not drawn),72.8% (active)
20,Cc1c(NC(=O)c2cc(-c3ccc(Br)cc3)on2)c(=O)n(-c2ccccc2)n1C,20% (inactive)
21,O=C(C(=O)N1CCc2ccccc2C1)c1c[nH]c2ccccc12,25.1% (inactive)
22,CC1(C)Cc2ccccc2/C(=C/C(=O)c2ccccc2)N1,-3.39% (inactive)
23,Cc1ccc(S(=O)(=O)N(Cc2ccccc2)c2ccccn2)cc1[N+](=O)[O-],5.85% (inactive)
24,O=C(Nc1nncs1)c1ccccc1NS(=O)(=O)c1cccs1,-4.57% (inactive)

row,Structure (SMILES),inhibition
1,O=C(NNC(=O)C(O)c1ccccc1)NC1CCCCC1 (stereo not drawn),-13.5% (inactive)
2,CCC1(CC)NC(=O)N(Cc2nc3ccccc3s2)C1=O,26.9% (active)
3,Cc1cc(S(=O)(=O)Nc2ccc(C(=O)NCC(c3ccco3)N3CCCC3)cc2)ccc1F (stereo not drawn),-11.6% (inactive)
4,O=C(Nc1c2c(nc3ccccc13)CCCC2)c1ccccc1Br,13.1% (inactive)
5,COc1cccc(C(=O)c2cc3ccc(O)cc3oc2=O)c1,21.7% (inactive)
6,O=C(c1ccc(Cn2cc([N+](=O)[O-])cn2)o1)N1CCCC1,-5.81% (inactive)
7,Cc1cs/c(=N\N=C\c2ccc(O)cc2)n1Cc1ccco1,0% (active)
8,O=C(Nc1ccc(-c2csc(Nc3cccc(C(F)(F)F)c3)n2)cc1)c1cccc(C(F)(F)F)c1,-5.94% (inactive)
9,O=C(NCC(=O)N1CCN(c2ncc(C(F)(F)F)cc2Cl)CC1)c1ccc(Br)o1,-3.85% (inactive)
10,O=C1CN(C(=O)c2cc(F)cc(F)c2)c2ccccc2N1,-2.51% (inactive)
11,O=C(O)CCCN1C(=O)c2ccccc2Sc2ncccc21,-5.85% (inactive)
12,COc1ccccc1CCNC(=O)c1cnccn1,10.7% (inactive)
13,COc1ccc(C2=NN(C(=O)c3ccccc3C(=O)O)C(c3ccccc3O)C2)cc1 (stereo not drawn),162% (active)
14,CCN(CC)S(=O)(=O)c1ccc(C)c(NC(=O)COc2ccc(Br)cc2Cl)c1,-7.98% (inactive)
15,CCOc1ccc(C2C(C#N)=C(N)N(N(C)C)C3=C2C(=O)CCC3)cc1 (stereo not drawn),-5.92% (inactive)
16,CCN(C(=O)CSc1ncn[nH]1)c1cccc2ccccc12,9.31% (inactive)
17,Cc1ccc(-n2nc3c(=O)n(C(C)C(=O)NCc4ccc5c(c4)OCO5)nc(C)c3c2C)cc1 (stereo not drawn),-4.41% (inactive)
18,Cc1cc(/C=N/Nc2ccc([N+](=O)[O-])cn2)c(C)n1-c1cccc(C(=O)O)c1,81.9% (active)
19,CCC(C(=O)NC1CCCC1)N(C(=O)Cn1nnc(-c2ccc(C)o2)n1)c1ccc(OC)c(OC)c1 (stereo not drawn),-7.44% (inactive)
20,O=C(Nc1cccc2cccnc12)c1cccc(N2C(=O)CCC2=O)c1,30.9% (inactive)
21,COCCn1c(SCC(=O)Nc2nc(C)cs2)nnc1C(C)C,-5.99% (inactive)
